The source of these data is PubChem BioAssay (NCI).

Among the test systems are DU-145 prostate; K-562 leukemia; MALME-3M melanoma; MDA-MB-231 breast; RXF 393 renal; SF-268 CNS; SF-295 CNS; SF-539 CNS; UACC-257 melanoma; M14 melanoma.
What all share (experiment): NCI-60 one-dose screen, 48 h (100 = growth as untreated, 0 = no growth, -100 = all killed)
Common to all, as to conditions: 10 µM unless noted

SMILES strings stand for the structures. “And” between values parts separate entries of the source, which are not always exact repeats. Identical values can stand only once. The panel holds about 83,000 compounds, 20% with a hit somewhere; the sample as a whole holds those more often.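 Step 1: grow cells in 96-well plates. Step 2: add test compound at a single concentration. Step 3: incubate 48 h. Step 4: record percent growth.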 The source made the active and inactive calls. Rule for the calls: active = growth percent below 10; inactive = the rest.

Take `CC(=O)Nc1ccc(O)cc1`: the growth in the assay with DU-145 prostate was 103% (inactive) and 113% (inactive) and 118% (inactive); in the assay with K-562 leukemia, 107% (inactive) and 83.2% (inactive) and 106% (inactive); in the assay with MALME-3M melanoma, 100% (inactive) and 1.98% (active) and 142% (inactive); with MDA-MB-231 breast, 101% (inactive) and 119% (inactive) and 92.4% (inactive); in the assay on RXF 393 renal it was 108% (inactive) and 129% (inactive); with SF-268 CNS, 100% (inactive) and 106% (inactive) and 105% (inactive). Moreover, the growth in the assay on SF-295 CNS was 89.9% (inactive) and 94.1% (inactive) and 107% (inactive); with SF-539 CNS, 104% (inactive) and 95.4% (inactive) and 103% (inactive); in the assay on UACC-257 melanoma, 98.3% (inactive) and 155% (inactive) and 107% (inactive); with M14 melanoma, 97.2% (inactive) and 123% (inactive) and 109% (inactive).

Regarding `NS(=O)(=O)c1cc2c(cc1Cl)NC(C(Cl)Cl)NS2(=O)=O` (stereo not given), the growth in the assay with DU-145 prostate is 108% (inactive) and 112% (inactive); in the assay on K-562 leukemia, 97% (inactive) and 93.9% (inactive); with MALME-3M melanoma, 107% (inactive); in the assay with MDA-MB-231 breast, 105% (inactive) and 108% (inactive); in the assay with RXF 393 renal it was 112% (inactive) and 128% (inactive); with SF-268 CNS, 107% (inactive) and 104% (inactive). The growth was 118% (inactive) and 111% (inactive) in the assay with SF-295 CNS; 104% (inactive) with SF-539 CNS; 84.4% (inactive) and 95% (inactive) in the assay with UACC-257 melanoma; 97.5% (inactive) and 107% (inactive) in the assay on M14 melanoma.

`COc1ccc2nc(Cl)cc(C)c2c1`: the growth was 104% (inactive) and 101% (inactive) in the assay on DU-145 prostate; 104% (inactive) and 89.5% (inactive) in the assay with K-562 leukemia; 97.5% (inactive) and 127% (inactive) in the assay with MALME-3M melanoma; 99.9% (inactive) and 102% (inactive) with MDA-MB-231 breast; 91.6% (inactive) and 75.9% (inactive) in the assay with RXF 393 renal; 101% (inactive) and 116% (inactive) in the assay on SF-268 CNS. Further, the growth with SF-295 CNS was 92.8% (inactive) and 87.6% (inactive); in the assay with SF-539 CNS it was 96.5% (inactive) and 107% (inactive); in the assay on UACC-257 melanoma, 100% (inactive) and 95.9% (inactive); with M14 melanoma it was 100% (inactive) and 109% (inactive).

Consider `Clc1ccc(SSc2ccc(Cl)cc2)cc1`, for which the growth is 103% (inactive) and 109% (inactive) in the assay with DU-145 prostate; 100% (inactive) in the assay with K-562 leukemia; 95% (inactive) and 119% (inactive) in the assay with MALME-3M melanoma; 107% (inactive) and 62.2% (inactive) in the assay on MDA-MB-231 breast; 96.1% (inactive) and 86% (inactive) with RXF 393 renal; 94.4% (inactive) and 72.4% (inactive) in the assay on SF-268 CNS. The growth with SF-295 CNS is 103% (inactive) and 93.8% (inactive); in the assay on SF-539 CNS, 99.5% (inactive) and 88.7% (inactive); with UACC-257 melanoma, 91.5% (inactive) and 98.3% (inactive); in the assay with M14 melanoma it was 93.6% (inactive) and 94.1% (inactive).

`CN(C)CCC(=O)c1ccc(Cl)cc1`: the growth in the assay on DU-145 prostate was 112% (inactive) and 133% (inactive); with K-562 leukemia it was 110% (inactive) and 91.3% (inactive); in the assay with MALME-3M melanoma it was 106% (inactive) and 122% (inactive); with MDA-MB-231 breast, 105% (inactive) and 107% (inactive); in the assay on RXF 393 renal, 110% (inactive) and 121% (inactive); with SF-268 CNS it was 105% (inactive) and 107% (inactive). For the same compound, the growth with SF-295 CNS is 117% (inactive) and 126% (inactive); with SF-539 CNS, 106% (inactive); with UACC-257 melanoma, 103% (inactive) and 104% (inactive); with M14 melanoma, 98.6% (inactive) and 109% (inactive).

With `CCOC(=O)C(C(=O)OCC)C(c1ccccc1)N1CCN(c2ccccc2)CC1` (stereo not given), the growth in the assay with DU-145 prostate is 127% (inactive) and 109% (inactive); in the assay with K-562 leukemia, 120% (inactive) and 93.5% (inactive); in the assay on MALME-3M melanoma, 92.2% (inactive); with MDA-MB-231 breast it was 109% (inactive) and 125% (inactive); in the assay with RXF 393 renal, 102% (inactive) and 97.6% (inactive); with SF-268 CNS it was 110% (inactive) and 100% (inactive). In addition, the growth is 108% (inactive) and 105% (inactive) with SF-295 CNS; 111% (inactive) and 118% (inactive) in the assay with SF-539 CNS; 98.6% (inactive) and 100% (inactive) in the assay with UACC-257 melanoma; 102% (inactive) and 103% (inactive) with M14 melanoma.

In the case of `CCc1c(CC(=O)O)c2cc(C)ccc2n1Cc1ccc(Cl)cc1`, the growth in the assay on DU-145 prostate is 106% (inactive) and 105% (inactive); in the assay on K-562 leukemia it was 152% (inactive); with MALME-3M melanoma it was 95.1% (inactive) and 200% (inactive); in the assay with MDA-MB-231 breast it was 110% (inactive) and 100% (inactive); in the assay with RXF 393 renal, 76.8% (inactive); in the assay on SF-268 CNS it was 96.3% (inactive) and 99.4% (inactive). Also, the growth was 91.6% (inactive) and 84.9% (inactive) in the assay with SF-295 CNS; 97.4% (inactive) and 90.2% (inactive) in the assay on SF-539 CNS; 87.7% (inactive) in the assay on UACC-257 melanoma; 101% (inactive) and 85.4% (inactive) in the assay on M14 melanoma.

`CC(C)C(=O)Nc1ccc([N+](=O)[O-])c(C(F)(F)F)c1`: the growth in the assay with DU-145 prostate was 74% (inactive) and 113% (inactive); in the assay on K-562 leukemia it was 57.1% (inactive) and 62.1% (inactive); in the assay on MALME-3M melanoma it was 83.3% (inactive) and 88% (inactive); with MDA-MB-231 breast it was 84.7% (inactive) and 102% (inactive); in the assay on RXF 393 renal it was 104% (inactive); with SF-268 CNS, 88.6% (inactive) and 102% (inactive). Further, the growth is 76.7% (inactive) and 92% (inactive) in the assay with SF-295 CNS; 96.9% (inactive) and 92.7% (inactive) with SF-539 CNS; 108% (inactive) and 112% (inactive) in the assay on UACC-257 melanoma; 98.9% (inactive) and 92.9% (inactive) in the assay on M14 melanoma.

As for `N#CCCOc1ccccc1`, the growth in the assay on DU-145 prostate is 117% (inactive); in the assay on K-562 leukemia, 89.6% (inactive); in the assay on MALME-3M melanoma, 95.1% (inactive); with MDA-MB-231 breast it was 108% (inactive); with RXF 393 renal, 114% (inactive); in the assay on SF-268 CNS it was 102% (inactive). Also, the growth was 101% (inactive) in the assay on SF-295 CNS, 96.2% (inactive) with SF-539 CNS, 92.6% (inactive) in the assay with UACC-257 melanoma and 97.9% (inactive) in the assay on M14 melanoma.

As for `COc1cc(-c2nccc3cc4c(cc23)OCO4)cc(OC)c1OC`, the growth in the assay with DU-145 prostate was 51.9% (inactive) and 30.2% (inactive); with K-562 leukemia, 13.4% (inactive) and 21% (inactive); in the assay on MALME-3M melanoma, 62.2% (inactive) and 44.7% (inactive); in the assay on MDA-MB-231 breast, 40.3% (inactive) and 48.9% (inactive); in the assay with RXF 393 renal, 6.69% (active) and 22.1% (inactive); in the assay on SF-268 CNS, 43.8% (inactive) and 40.6% (inactive). The growth with SF-295 CNS was 19.2% (inactive) and 15.7% (inactive); in the assay with SF-539 CNS, 19.9% (inactive) and 18.8% (inactive); with UACC-257 melanoma, 52.8% (inactive) and 39.3% (inactive); with M14 melanoma, 14% (inactive) and 23.1% (inactive).

`Clc1nc(Oc2ccccc2)nc(-c2cn(-c3ccccc3)c3ccccc23)n1`: the growth was 76.7% (inactive) in the assay on DU-145 prostate; 36.9% (inactive) in the assay with K-562 leukemia; 85.7% (inactive) in the assay with MALME-3M melanoma; 40% (inactive) in the assay with MDA-MB-231 breast; 42.9% (inactive) in the assay on RXF 393 renal; 28.3% (inactive) with SF-268 CNS. Also, the growth in the assay on SF-295 CNS is 86.2% (inactive); in the assay with SF-539 CNS it was 91.1% (inactive); in the assay on UACC-257 melanoma, 93.6% (inactive); in the assay with M14 melanoma it was 71.1% (inactive).

With `CCN1CCN(CCNc2nccc(-c3c(-c4cccc(O)c4)nc4sccn34)n2)S1(=O)=O`, the growth in the assay with DU-145 prostate is 67.1% (inactive) and 55.1% (inactive); in the assay with K-562 leukemia it was 69.6% (inactive) and 62.7% (inactive); in the assay on MALME-3M melanoma it was -11.1% (active) and -23.5% (active); in the assay with MDA-MB-231 breast, 64.7% (inactive) and 68.3% (inactive); in the assay with RXF 393 renal, 42.8% (inactive) and 61.8% (inactive); in the assay on SF-268 CNS, 86.2% (inactive). Moreover, the growth was 93.3% (inactive) and 98.9% (inactive) with SF-295 CNS; 89.7% (inactive) and 87.3% (inactive) in the assay with SF-539 CNS; 1.33% (active) and -7.98% (active) in the assay on UACC-257 melanoma; 5.92% (active) and 8.15% (active) with M14 melanoma.

Consider `COc1ccc2c(=O)cc(-c3ccccc3)[nH]c2c1`, for which the growth in the assay with DU-145 prostate is 15% (inactive) and 19.1% (inactive); in the assay with K-562 leukemia it was 9.54% (active) and -12.9% (active); in the assay with MALME-3M melanoma it was 40.7% (inactive) and 47.9% (inactive); in the assay with MDA-MB-231 breast, 29.9% (inactive) and 29.1% (inactive); in the assay with RXF 393 renal, 7.41% (active); in the assay with SF-268 CNS, 45.3% (inactive) and 43.1% (inactive). The growth in the assay with SF-295 CNS is -8.08% (active) and 2.52% (active); in the assay on SF-539 CNS it was -5.99% (active) and -23.9% (active); in the assay on UACC-257 melanoma, 65.2% (inactive) and 30.5% (inactive); in the assay with M14 melanoma, 4.76% (active) and 0.39% (active).

As to `O=C(O)C1C2C=CC(C2)C1C(=O)O` (stereo not given), the growth in the assay on DU-145 prostate is 113% (inactive) and 33% (inactive) and 117% (inactive); in the assay with K-562 leukemia, 107% (inactive) and 21.5% (inactive) and 95.5% (inactive); in the assay with MALME-3M melanoma, 109% (inactive) and 70% (inactive); with MDA-MB-231 breast it was 101% (inactive) and 66.9% (inactive) and 124% (inactive); with RXF 393 renal, 116% (inactive) and 38.8% (inactive) and 96.9% (inactive); in the assay on SF-268 CNS, 115% (inactive) and 38.7% (inactive) and 105% (inactive). Moreover, the growth in the assay with SF-295 CNS is 101% (inactive) and 9.77% (active); in the assay on SF-539 CNS it was 113% (inactive) and 27.8% (inactive) and 99.6% (inactive); with UACC-257 melanoma, 99.8% (inactive) and 35.6% (inactive) and 97.9% (inactive); in the assay on M14 melanoma it was 115% (inactive) and 39.1% (inactive) and 105% (inactive).
